Measured values: PubChem BioAssay (Tox21)
Records with an inconclusive call do not appear. Values without a mark were called inactive. The call rests on the fitted dose curve; in most records, active means well fitted inhibition curve with a large enough effect in the signal ratio in the repeat runs (not every such curve was filed as active); inconclusive means weak or mixed curves, or effect the other way; inactive means no such curve, though single readings can be large or run the other way; the % refers to the signal ratio. Positions of bridges follow the written chain, without caps; N, C: chain ends. Where a SMILES comes first, the peptide text is derived from it. Non-standard residues stand in square brackets, D forms with d. Residues, ends and D or L forms follow the SMILES beside them. hArg = N=C(N)NCCCC[C@H](N)C(=O)O; Mpa = O=C(O)CCS

Molecular target: Bile acid receptor (Homo sapiens) (UniProt Q96RI1)
Experiment: qHTS assay to identify small molecule antagonists of the farnesoid-X-receptor (FXR) signaling pathway (AID 743217)
Conditions: HEK293T FXR-UAS-bla, beta-lactamase ratio, CDCA-stimulated, 16 h; series mostly up to 62.6 µM; activity change, negative = inhibition: at the top concentration
Text: U.S. Tox21 Program National Center for Advancing Translational Sciences [NCATS] NIH Chemical Genomics Center [NCGC] U.S. Environmental Protection Agency [EPA] National Institutes of Environmental Health Sciences [NIEHS] National Toxicology Program [NTP] U.S. Food and Drug Administration [FDA] Tox21 Assay Overview: The farnesoid-X-receptor (FXR), a nuclear hormone receptor, is highly expressed in liver, intestine, kidney and adrenal cortex. Natural ligands of FXR are the bile acids (Cholic acid, Chenodeoxy cholic acid etc). FXR is an important regulator of diverse metabolic pathways, including the bile acid homeostasis, lipid and glucose metabolisms. FXR regulates the expression of target genes by binding either as a monomer or as a heterodimer with the retinoid X receptor (RXR). Numerous studies have reported that FXR exerts protective function during cholestasis, diabetes, liver regeneration, and cancer. To identify compounds that inhibit FXR signaling, GeneBLAzer FXR-UAS-bla HEK 293T cell line (Invitrogen, Carlsbad, CA) containing a beta-lactamase reporter gene under the control of a UAS response element was used to screen the Tox21 10K compound library.
Tox21 Assay Protocol Summary: FXR-bla cells were dispensed at 5000 cells/5uL/well in 1536-well black wall/clear bottom plates using a Multidrop Combi (Thermo Fisher Scientific, Waltham, MA) dispenser. After the assay plates were incubated at 37C and 5% CO2 for 5 h, 23 nL of compounds dissolved in DMSO, positive controls or DMSO only was transferred to the assay plate by a Pintool station (Kalypsys, San Diego, CA), followed by addition of 1 uL Chenodeoxycholic acid (50 uM, final concentration in the wells). The assay plates were incubated at 37C for 16 h. After 1 uL of LiveBLAzerTM B/G FRET substrate was added using a Bioraptr Flying Reagent Dispenser (FRD) workstation (Beckman Coulter, Indianapolis, IN), the plates were incubated at room temperature for 2 h, and fluorescence intensity was measured by an Envision plate reader (PerkinElmer, Shelton, CT).
On the % scale 0 is the no-effect control and ±100 the full control effect.

Chain of Bile acid receptor (Homo sapiens) (Q96RI1 whole entry, looked up): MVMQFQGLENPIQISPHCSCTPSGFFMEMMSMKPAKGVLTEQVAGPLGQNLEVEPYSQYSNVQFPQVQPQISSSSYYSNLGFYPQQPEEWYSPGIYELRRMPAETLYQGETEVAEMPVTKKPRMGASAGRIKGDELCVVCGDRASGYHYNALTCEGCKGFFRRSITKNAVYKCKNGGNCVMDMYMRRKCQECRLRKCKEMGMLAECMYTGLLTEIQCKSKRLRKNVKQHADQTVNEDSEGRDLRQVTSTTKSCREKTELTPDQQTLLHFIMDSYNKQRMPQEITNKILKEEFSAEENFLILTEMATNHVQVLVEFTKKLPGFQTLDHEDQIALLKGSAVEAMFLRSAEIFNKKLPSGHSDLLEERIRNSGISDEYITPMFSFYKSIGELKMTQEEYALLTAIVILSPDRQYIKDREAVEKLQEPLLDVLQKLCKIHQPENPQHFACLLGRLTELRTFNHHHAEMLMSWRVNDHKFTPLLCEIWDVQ

Point of comparison: `CCNC(=O)NCc1cccc(Cl)c1`, “activity change, negative = inhibition” value -2.32%. Against it:
- CC(=O)O[C@H]1C[C@@H]2CC[C@@]1(C)C2(C)C — higher, -0.103%
- Cc1ccnc(N)c1 — higher, 11.4%
- CC(=O)CC(=O)Nc1ccc(C)cc1C — lower, -8.51%
- CC(=O)N[C@@H](CO)C(=O)N[C@@H](CC(=O)O)C(=O)N[C@@H](CCCCN)C(=O)N1CCC[C@H]1C(=O)O (Ac-SDKP-OH) — higher, 2.51%
- CCCCOC(=O)C(C)O (stereo not given) — higher, 1.83%
- CC(C)(CO)C(O)C(=O)NCCCO (stereo not given) — higher, 3.92%
- O=C(O)CSCC(=O)NC1CCSC1=O (stereo not given) — higher, 4.56%
- CN(C)CCN(C)CCO — higher, 2.74%
- CCCCCCCCCCCCCBr — higher, -1.99%
- O=C(Cn1ccnc1[N+](=O)[O-])NCc1ccccc1 — higher, 0.0077%
- O=NN(CCCl)C(=O)NC1CCCCC1 — higher, -0.0825%
- OCC1(CO)COCOC1 — higher, 0.0104%
- CCc1occc(=O)c1O — higher, 1.02%
- CCN(CC)CCN — higher, 4.8%
- NCc1ccc(S(N)(=O)=O)cc1 — higher, 1.3%
- CCCCCc1cccc(=O)o1 — higher, 4.1%
- CC(O)CC(C)O (stereo not given) — higher, 0.425%
- Cc1ccc(N)cc1S(=O)(=O)O — lower, -13.6%
- N#Cc1ccccc1O — higher, 4.7%
- Cn1nnc2c(C(N)=O)ncn2c1=O — higher, -0.246%
- O=C[O][Al]([O]C=O)[O]C=O — higher, 3.49%
- C[C@]12CCC(=O)C=C1CC[C@H]1[C@@H]3CC[C@](O)(C(=O)CO)[C@@]3(C)C[C@H](O)[C@@]12F — higher, 1.99%
- Cc1c(NC(=O)c2cccnc2)c(=O)n(-c2ccccc2)n1C — higher, -1.68%
- CCCc1ccc(O)cc1 — higher, -0.356%
- CSc1cnccn1 — higher, 0.989%
- CCC(=O)CC — higher, 6.44%
- NC(=O)[C@@H]1CSSCCC(=O)N[C@@H](CCCCN=C(N)N)C(=O)NCC(=O)N[C@@H](CC(=O)O)C(=O)N[C@@H](Cc2c[nH]c3ccccc23)C(=O)N2CCC[C@H]2C(=O)N1 ([Mpa][hArg]GDWPC-NH2; disulfide 1-7) — higher, 9.01%
- C/C=C(\C)C(=O)OCCc1ccccc1 — higher, 1.14%
- CCCCC1CCC(O)CC1 (stereo not given) — higher, 2.03%
- CN1CCOC(c2ccccc2)c2ccccc2C1 (stereo not given) — higher, -0.202%
- CC(=O)O[C@@H]1CC2CCC1(C)C2(C)C (stereo not given in full) — higher, 0.965%
- CCCCOC(=O)[C@H](C)O — higher, 3.77%

Point of comparison: `CC1=C(O)C(=O)C(C)O1` (stereo not given), “activity change, negative = inhibition” value 2.93% [at 81.1 µM]. Against it:
- O=C1OCCO1 — lower, 0.305% [at 81.1 µM]
- CC(C)[C@H]1CC[C@H](C)C[C@@H]1O — lower, 0.366% [at 81.1 µM]
- CN(C)CCCCl — lower, 2.02% [at 81.1 µM]

Point of comparison: `O=C1c2ccccc2C(=O)c2cc(Cl)ccc21`, activity change, negative = inhibition -1.25% [at 5.95 µM]. Against it:
- O=S(=O)(O)c1ccc2c(N=Nc3ccc(S(=O)(=O)O)c4ccccc34)c(O)c(S(=O)(=O)O)cc2c1 — lower, -1.36% [at 5.95 µM]

For `CCn1cc(C(=O)O)c(=O)c2cnc(N3CCCC3)nc21`, the activity change, negative = inhibition was 6.21% [at 13.2 µM].
